High-throughput results as filed in PubChem.
DAGLB inhibitor = blocks human DAGLB lipase activity. Q8NCG7. HEK293T DAGLB membrane lysate, EnzChek fluorogenic substrate. inhibition, % at 5.17 µM. 0.059% of 340,000 active. AID 504411; in the data active means inhibition above about 34%
Rtt109 HAT inh = blocks Candida albicans Rtt109/Vps75 acetyltransferase activity. AID 540336. 0.16% of 330,000 active. inhibition, % at 34.9 µM. Q5AAJ8. purified Rtt109/Vps75, ThioGlo CoA-SH fluorescence, 4 h;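 active means inhibition of at least 50% in every replicate; inconclusive means best replicate reaches 50% inhibition but some replicates fall short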
Cardio protect = protects H9c2 cardiomyocytes from peroxide injury; H2O2 injury protection, ATPLite, 2 h; protection from H2O2 cell death, % at 20 µM; 0.63% of 360,000 active;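 active means compounds giving at least 50% protection of heart cells from peroxide-induced death in the single-dose screen, raw or plate-pattern-corrected value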
ABHD5-PLIN5 inh = blocks binding of human ABHD5 to perilipin-5. Split G. princeps luciferase complementation, luminescence, 4 h. Q00G26+Q8WTS1. inhibition, % at 4 µM. 0.78% of 360,000 active;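 active means inhibition above the mean inhibition across every tested compound plus 3 SD, cut at about 22% in these data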
Target sequence (Q00G26 whole entry, looked up): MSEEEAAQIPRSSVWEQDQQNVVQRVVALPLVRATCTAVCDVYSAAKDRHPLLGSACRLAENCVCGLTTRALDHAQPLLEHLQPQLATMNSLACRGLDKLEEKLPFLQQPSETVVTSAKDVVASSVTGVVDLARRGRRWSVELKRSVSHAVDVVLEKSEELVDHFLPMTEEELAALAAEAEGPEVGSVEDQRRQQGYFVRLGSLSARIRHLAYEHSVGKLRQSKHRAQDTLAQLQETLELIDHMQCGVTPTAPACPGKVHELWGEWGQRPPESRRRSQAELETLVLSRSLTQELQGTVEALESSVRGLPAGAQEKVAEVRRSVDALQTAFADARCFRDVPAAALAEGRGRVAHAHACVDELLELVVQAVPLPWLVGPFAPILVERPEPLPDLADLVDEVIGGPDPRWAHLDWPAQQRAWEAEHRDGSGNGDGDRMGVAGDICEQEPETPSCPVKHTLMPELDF
Target sequence (Q8WTS1 whole entry, looked up): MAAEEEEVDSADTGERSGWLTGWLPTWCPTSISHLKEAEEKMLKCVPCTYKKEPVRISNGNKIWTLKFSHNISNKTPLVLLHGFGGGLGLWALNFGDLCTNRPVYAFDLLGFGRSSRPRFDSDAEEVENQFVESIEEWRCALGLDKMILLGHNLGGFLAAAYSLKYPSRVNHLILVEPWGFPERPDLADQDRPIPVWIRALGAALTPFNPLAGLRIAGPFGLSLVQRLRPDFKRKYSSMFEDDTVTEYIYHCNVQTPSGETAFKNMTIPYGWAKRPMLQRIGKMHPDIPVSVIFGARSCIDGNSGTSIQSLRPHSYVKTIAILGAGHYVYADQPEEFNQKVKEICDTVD
sPLA2-III inh = Inhibits HGIII-sPLA2 liposome hydrolysis, primary screen; Q9NZ20; QFRET BODIPY PC-A2 liposome hydrolysis, fluorescence; inhibition, % at 12.2 µM; 0.56% of 370,000 active;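 active means inhibition above mean plus 3 SD of compounds lying within the high and low control bounds, cut at about 19% in these data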
Myeloid diff MLP = myeloid differentiation induction; ER-HoxA9 myeloid progenitors, lysozyme-GFP differentiation, flow cytometry; calls only at 10 µM; 1% of 360,000 active; AID 624256;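 active means normalized GFP-positive differentiation at or above the plate's own cutoff, the solvent-only control mean plus 3 SD; inconclusive means no clear call, values can overlap the other calls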;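 further: cells exposed to compound for four days before flow analysis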
Each line names hits and unclear results; the compound was inactive in the other large screens; ! = not active in a repeat. Compounds with a hit are over-represented: about 2.9% of the library has one in this group of screens.

CCCCNc1cc(=O)n(C)c(=O)n1C	none
CCc1ccccc1NC(=O)NC1CCCCC1	none
Cc1ccc(S(=O)(=O)N2CCCCC2C(=O)Nc2nncs2)cc1 (centres undefined)	none
CCn1c2ccccc2c2c3ncc4cccn4c3ccc21	Myeloid diff MLP active
O=C(NCc1ccc2c(c1)OCO2)c1ccccc1Cl	none
c1cncc(-c2nc(N3CCOCC3)c3ccccc3n2)c1	none (no result: sPLA2-III inh)
Cc1ccccc1-c1nnc(SCC(=O)Nc2ccc3c(c2)OCCO3)n1N	Myeloid diff MLP active
CC(=O)N1c2ccccc2Oc2cc3ccccc3cc21	none
O=[N+]([O-])c1ccc(N/N=C/c2c[nH]c3ccccc23)cc1	Myeloid diff MLP active
Cc1[nH]c2ccccc2c1CCNC(=O)c1ccc2c(c1[N+](=O)[O-])C(=O)c1ccccc1C2=O	Myeloid diff MLP active
COc1ccc(N2CCN(C(=O)c3ccc4c(c3)[nH]c(=S)n3c5ccccc5nc43)CC2)cc1	none (no result: DAGLB inhibitor, Rtt109 HAT inh, Cardio protect, ABHD5-PLIN5 inh, Myeloid diff MLP)
COCCN1CCCC(CNCc2cn(C)nc2-c2ccc(Oc3ccccc3)cc2)C1 (centres undefined)	none
Cc1cccc(C)c1-n1nnnc1C(c1ccnc2ccccc12)N1CCN(CCN(C)C)CC1 (centres undefined)	none (no result: DAGLB inhibitor, Rtt109 HAT inh, Cardio protect)
COC(=O)C1=C(C)N(Cc2ccccc2)C(=NCCc2cccnc2)N[C@H]1c1ccc(Br)cc1	Myeloid diff MLP active (no result: sPLA2-III inh)
COc1cc(OC)c(OC)cc1CNC(=O)c1cc(S(=O)(=O)N(C)c2ccccc2OC)ccc1C	none
COc1cccc2c1OC1(C)CC2NC(=O)N1 (centres undefined)	none (no result: Rtt109 HAT inh)
NS(=O)(=O)c1ccc(CCNC(=O)C(=O)C2C(=O)Nc3ccccc32)cc1 (centres undefined)	none
CCOC(=O)CCCNC(=O)CCNC(=O)c1ccc(OCCC(C)C)cc1	none (no result: DAGLB inhibitor, Rtt109 HAT inh)
O=C(COc1ccccc1C(=O)N/N=C\c1ccc(O)c(O)c1)N/N=C/c1ccc(O)c(O)c1	Cardio protect 53.7 (no result: sPLA2-III inh)
O=C(N/N=C/c1cn(-c2ccccc2)nc1-c1cccnc1)c1ccc(F)cc1	Cardio protect 70.8
CCOC(=O)c1c(C)[nH]c(C)c1S(=O)(=O)NCCc1sccc1C	Myeloid diff MLP active
CC(=O)Nc1ccc(S(=O)(=O)N(Cc2cccnc2)Cc2cc3ccccc3[nH]c2=O)cc1	Cardio protect 63.9
COC1=CC(=O)c2nc(Cl)ccc2C1=O	Myeloid diff MLP inconclusive (no result: DAGLB inhibitor, Rtt109 HAT inh)
CCOn1c(=O)c[n+]([O-])c2ccccc21	Myeloid diff MLP active
Cc1ccccc1C(OCCN(C)C)c1ccccc1 (centres undefined)	ABHD5-PLIN5 inh 26.7!
COc1ccc(N2C(=O)C(CC(=O)O)S/C2=N\N=C\c2cccs2)cc1 (centres undefined)	none
O=C(Nc1nnc(-c2ccco2)o1)c1ccc(Cl)s1	none
O=C(CSc1nnc2n1CCCN2)c1ccc([N+](=O)[O-])cc1	none
COC(=O)C1=CN(c2ccc3c(c2)OCO3)C(N)=C(C#N)C1c1ccccc1 (centres undefined)	Myeloid diff MLP active (no result: DAGLB inhibitor, Rtt109 HAT inh, Cardio protect)
Cc1ccccc1C(=O)NNC(=S)NC(=O)c1ccccc1	none
CCOC(=O)C1C(=O)NC(SCC(=O)OC)=C(C#N)C1c1ccccc1OCC (centres undefined)	Cardio protect 72 (no result: sPLA2-III inh)
COc1ccc(N2CCN(CC(=O)Nc3ccccc3C(=O)NC(C)c3ccccc3)CC2)cc1 (centres undefined)	Myeloid diff MLP active (no result: Rtt109 HAT inh)
Cc1cc(=O)[nH]c(SCC(=O)N2CCCC(C)C2)n1 (centres undefined)	Myeloid diff MLP inconclusive
Cc1ccccc1-c1nc2sc(-c3ccccc3)cc2c(=O)o1	none
O=C(Nc1cccc(NC(=O)c2ccc([N+](=O)[O-])o2)c1)c1ccco1	Cardio protect 57.1, Myeloid diff MLP inconclusive
Cc1cc(OCc2ccc(C(=O)NN=C3CCCC3)cc2)ccc1Cl	Rtt109 HAT inh 55.7
Nc1cnc(Nc2ccc(Br)cc2)nc1N	Myeloid diff MLP active
N#CC(C(=O)NCc1ccccc1)c1nc2ccccc2nc1N1CCCC1 (centres undefined)	Myeloid diff MLP active
Cc1ccc(NC(=O)c2cc3ccccc3o2)cc1Cl	none
Cc1ncc(CSc2nc3ccccc3[nH]2)c(N)n1	none
O=[N+]([O-])c1ccc(/C=C/C2=NN(c3ccccc3)C(c3ccco3)C2)o1 (centres undefined)	Myeloid diff MLP active
O=C(Nc1cccc(C(=O)NC2CCCC2)c1)c1ccccc1	none
CC(C)COP(=O)(OCC(C)C)C(Nc1ccccc1)c1ccc2c(c1)OCO2 (centres undefined)	Cardio protect 67
CC(C)Cc1nc2oc3c(NCC4CCCO4)ncnc3c2c2c1CCC2 (centres undefined)	Cardio protect 73.2
CCCCCCCCCCOC(=O)Cn1c(COc2ccc(OC)cc2)[n+](C)c2ccccc21	Rtt109 HAT inh 84! (no result: sPLA2-III inh)
O=C(Nc1nc(-c2ccco2)c(-c2ccco2)s1)c1c(F)cccc1Cl	ABHD5-PLIN5 inh 33
CCCCn1nc(NC(=O)c2cccs2)c2cc3ccccc3nc21	Cardio protect 55.7
Cc1ccc(NC(=O)CSc2nnc(-c3ccco3)n2N)cc1F	Myeloid diff MLP active
O=C(NCc1cccc(F)c1)c1cccc2c1C(=O)c1ccc(N3CCC(Cc4ccccc4)CC3)cc1S2(=O)=O	Myeloid diff MLP active (no result: sPLA2-III inh)
CC1(C)CCN2CCC(C)(C)c3c(O)ccc1c32	Myeloid diff MLP active
CN(C)c1nc(=NCc2cccs2)ss1	ABHD5-PLIN5 inh 78
CSS(=O)(=O)c1cccc2cccnc12	Rtt109 HAT inh 132 (no result: DAGLB inhibitor)
COc1cc(OC)cc(C(=O)N2CCC(n3c(C)nc4cc(F)ccc43)CC2)c1	Myeloid diff MLP active
CCOc1ccccc1CNc1nc2nc3c(c(=O)n2[nH]1)CCC3	none
COC1(OC)C=CC(=O)C=C1NC(=O)c1ccccc1OC(C)=O	ABHD5-PLIN5 inh 23, Myeloid diff MLP inconclusive
CN(C)c1ccc(/C=C2\CCC/C(=C\c3ccccc3)C2=O)cc1	Myeloid diff MLP active
O=C(N/N=C/c1cccnc1)c1cccc(Br)c1	none
Cc1oc(-c2ccccc2)cc1C(=O)Nc1cccc(/C=C\C(=O)O)c1	none
C/C=C/c1cccc(-c2nc(C(=O)N3CCOCC3)cc3c2[C@H](CCO)N(C(=O)NC(C)C)C3)c1	none (no result: DAGLB inhibitor, Rtt109 HAT inh, Cardio protect)
O=C(N/N=C/c1cccc(O)c1)c1ccc(COc2ccccc2Br)cc1	none
C[C@H](NC(=O)c1nc[nH]c1C(=O)NCC(=O)OCc1ccccc1)c1ccccc1	Cardio protect 84
COc1cccc(OCc2cc(C(=O)N3CCC(c4ccncc4)CC3)no2)c1	Myeloid diff MLP active
CCOC(=O)C1=C(CC)Nc2ccccc2N=C1NC(=O)c1ccc(S(=O)(=O)N(C)C)cc1	Cardio protect 81
